tim10-1 inh – tim10-1 yeast growth inhibition. S. cerevisiae tim10-1 ts strain growth, BacTiter-Glo, 24 h. actives 2.2% (n = 330,000). inhibition, % at 20 µM. AID 463190;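 active = inhibition of at least 40%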;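 note: mutant grown at 25 °C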
SKKanGAS inh – blocks kanamycin growth of S. pyogenes SKKanGAS strain | BacTiter-Glo, 6 h | inhibition, % at 7.5 µM | actives 1.3% (n = 300,000) | AID 1662;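 active = mean replicate score, as percent of positive control median, at least 50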;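 note: strain carries kanamycin resistance gene driven by streptokinase promoter and grows in 40 µg/ml kanamycin; loss of luminescence reflects streptokinase promoter inhibition or plain growth inhibition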
TIM10 inh – inhibits growth of TIM10 yeast strain; S. cerevisiae TIM10 strain growth, BacTiter-Glo luminescence, 24 h; inhibition, % at 10 µM; actives 1.4% (n = 330,000); AID 463195;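 active = inhibition of 40% or more at the single tested concentration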;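 note: wild-type TIM10 isogenic control strain grown at permissive 25 °C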
tim23-1 inh – inhibits growth of tim23-1 mutant yeast. inhibition, % at 20 µM. actives 1.3% (n = 330,000). S. cerevisiae tim23-1 growth, BacTiter-Glo luminescence, 24 h;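 active = growth inhibition of the mutant yeast at or above 50%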;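 note: temperature-sensitive mutant grown at 25 °C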
NLRP3 yeast inh – inhibitors of NALP3 inflammasome in yeast. Yeast reconstituted NLRP3/ASC/caspase-1, beta-gal luminescence, 24 h. inhibition, % at 10 µM. actives 0.39% (n = 330,000);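 active = inhibition of 50% or more; inactive = inhibition below 50%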
tim10-1 conf – tim10-1 yeast growth inhibition, confirmed; shares compounds with tim10-1 inh; S. cerevisiae tim10-1 ts strain growth, BacTiter-Glo, 24 h; inhibition, % at 20 µM; actives 56% (n = 7,400);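 active = inhibition of yeast growth at or above a set limit in either of two repeat tests at 20 µM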;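 note: tim10-1 mutant grown at permissive 25 °C to find synthetic lethal compounds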
Numbers stand for hits; n = inactive; x = no result shown. The list is not random: actives were taken first. Their share in the collection is about 4.6%.

SMILES	tim10-1 inh	SKKanGAS inh	TIM10 inh	tim23-1 inh	NLRP3 yeast inh	tim10-1 conf
CCOC(=O)C1=C(C)N(C)C(=S)N(C)C1c1ccc(OC)cc1 (configuration not stated)	n	n	n	n	n	x
NNc1nc2sc3c(c2c(=O)n1Cc1ccccc1)CCC3	54	n	n	n	n	n
CCN1C(=O)C2(C(C#N)=C(N)Oc3c2c(C)nn3-c2ccccc2)c2ccccc21 (configuration not stated)	64	n	n	n	n	62
COc1ccc(Br)cc1[C@H]1[C@H]2C=CC[C@@H](C)[C@@H]2C(=O)N1Cc1ccccc1	60	n	n	n	n	42
O=C(COC(=O)C1(c2ccc(Cl)cc2)CCCC1)Nc1ncc(C(F)(F)F)cc1Cl	42	n	n	n	n	n
Cc1cccc(Cc2cnc(N3C(=N)SC(c4ccccc4)C3=O)s2)c1 (configuration not stated)	44.5	106.4	n	n	n	30.1
COc1ccc(S(=O)(=O)n2oc(=O)cc2-c2ccccc2)cc1	43	n	n	n	n	n
O=C(Nc1cc(Cl)cc(Cl)c1)C(NCC1CCCO1)c1ccccc1 (configuration not stated)	45	n	n	n	n	n
O=C(C1CCN(c2ncnc3c2nc2n3CCCCC2)CC1)N1CCN(c2ccc(F)cc2)CC1	44	n	n	n	n	n
Cc1cc2c(cc1S(=O)(=O)CCC(=O)Nc1cccc(C(F)(F)F)c1)OCC(=O)N2	n	n	n	n	n	x
COC(=O)c1c(NC(=O)C(=O)NCC2CCCO2)sc2c1CC(C)(C)OC2 (configuration not stated)	n	n	n	n	n	x
CCC(C)N1CCC(Oc2ccc(C(=O)NCc3ccccn3)cc2)CC1 (configuration not stated)	n	n	n	n	n	x
COc1ccc(NC(=O)c2sc3nc(N4CCOCC4)c4c(c3c2N)CC(C(C)C)OC4)c(OC)c1 (configuration not stated)	43	n	n	n	n	n
COC(=O)C[C@H](NC(=O)Cn1cnc2c(NCc3ccccc3)ncnc21)C(=O)OC	n	x	n	n	x	x
Cc1cc(C(=O)NN=C2CCCCCC2)c(C)o1	80.4	n	n	n	n	n
COc1ccc(/C=C2/N=C(c3cccs3)OC2=O)cc1OC(C)C	42	n	n	n	n	30
O=C(CN1CCN(S(=O)(=O)c2ccc(Br)cc2)CC1)N/N=C/c1ccc(Br)s1	44	n	n	n	n	36
CCc1ccc(C(=O)NNC(=O)CN2C(=O)NC3(CCCC3)C2=O)cc1	n	x	n	n	n	x
O=C(Cc1ccccc1F)c1ccc(O)cc1O	43	n	n	n	n	31
CCOC(=O)c1ccc(NC(=S)NCc2ccc(F)cc2)cc1	n	n	n	n	n	x
C[C@@H]1CC=C[C@H]2[C@H]1C(=O)N(Cc1ccccc1)[C@H]2c1ccc(-c2ccoc2)cc1F	41	n	n	n	n	36
Cc1ccc(OCCC(=O)N(CCC(C)C)c2c(N)n(Cc3ccccc3)c(=O)[nH]c2=O)cc1	n	n	n	n	n	x
Cc1ccccc1N1CCN(S(=O)(=O)c2nnc(NC(=O)c3ccco3)s2)CC1	46	51	n	n	n	n
COc1ccc(NC(C)=O)cc1CNC(=O)COc1ccccc1C(=O)Nc1cccc(C)c1C	n	n	n	n	n	x
COc1ccc(/C(N)=N/OC(=O)c2ccco2)cc1	n	n	n	n	n	x
SMILES	tim10-1 inh	SKKanGAS inh	TIM10 inh	tim23-1 inh	NLRP3 yeast inh	tim10-1 conf
O=C(CCl)N1CCN(S(=O)(=O)Cc2ccccc2)CC1	43	x	n	n	n	n
COCCN(CC(=O)Nc1cccc(S(=O)(=O)N2CCCC2)c1)Cc1nc2ccccc2c(=O)[nH]1	n	x	n	n	n	x
O=C(Nc1nc2cc3c(cc2s1)OCO3)C1CC1	n	n	n	n	n	x
CC[C@@H]1C(c2cccc(Cl)c2)=NN(c2ccc(Br)cc2)[C@H]1C(=O)N1CCOC1=O	n	x	n	n	x	x
Cc1ccc(CN2CCSc3ccc(C(=O)N4CCOCC4)cc32)cc1	41	n	n	n	n	n
O=C(NCC(=O)N1CCCC(C(F)(F)F)C1)c1ccco1 (configuration not stated)	n	x	n	n	n	x
COc1ccc(C(=O)Nc2ccc(OCc3ccccc3)cc2)cc1[N+](=O)[O-]	n	n	n	n	n	x
Oc1ccc(/C=N/NC(=S)N/N=C/c2ccc(O)cc2)cc1	41	n	n	n	n	n
Cc1nc(NC(=S)NC(=O)c2cccs2)ccc1Br	n	n	n	n	n	x
CCn1c2ccccc2c2nc3cc(OC)c(OC)cc3nc21	n	n	n	n	n	x
COc1ccc(-c2csc3ncnc(N4CCN(c5ccccc5[N+](=O)[O-])CC4)c23)cc1	n	n	n	n	n	x
Cc1ccccc1-n1c(SCc2ccccn2)nc2n[nH]c(C)c2c1=N	40	n	n	n	n	38
CCn1c(C)c(C)c2cc(C(=O)N3CCc4ccccc4C3)ccc21	48	n	n	n	n	n
Cc1ccc(-c2cc(-c3ccccc3)c3c(N)c(S(C)(=O)=O)sc3n2)cc1	49	n	n	n	n	43
Cc1ccc(NC(=S)Nc2ccc3cn[nH]c3c2)cc1C	n	x	n	n	n	x
COc1ccccc1-n1c(SCC(=O)NC2CCS(=O)(=O)C2)nc2cc([N+](=O)[O-])ccc21 (configuration not stated)	n	n	n	n	n	x
COCCNC(=S)N/N=C(\C)c1cc2ccccc2o1	41.5	n	n	n	n	n
CCOC(=O)c1oc2nc(CC(C)C)c3c(c2c1N)CCC3	40	n	n	n	n	n
CCOc1ccc(NC(=O)[C@H](Cc2ccccc2)NC(=O)C2CCNCC2)cc1	n	n	n	n	n	x
Cc1nn(-c2ccc(F)cc2)c(Cl)c1/C=C1\C(=O)Nc2ccccc21	54	x	n	n	n	41
CN(C)c1nc(-c2cn(CCC#N)c3ccccc23)cs1	n	n	n	n	n	x
COc1cccc(NC(=O)CN(C)C(=O)c2ccc(-c3ccccc3Cl)o2)c1	n	n	n	n	n	x
O=C(c1cccc(C(F)(F)F)c1)N1CCc2c([nH]c3ccccc23)C1C(F)(F)F (configuration not stated)	n	n	n	n	n	x
CC1=Nc2cc(C(=O)NCc3ccco3)ccc2Sc2ccc(C)cc21	44	n	n	n	n	n
Cc1ccc(Oc2cc(C)nc(-c3ccccc3O)n2)cc1	n	n	n	n	n	x
CCOc1ccccc1NC(=O)c1cc(=O)[nH]c2ccc(S(=O)(=O)N3CCOCC3)cc12	n	x	n	n	n	x
CCCn1c(NC(=O)c2ccco2)nc2ccccc21	n	n	n	n	n	x
C/C(CC(=O)Nc1ccc(C)c(Cl)c1)=N\NC(=O)c1ccco1	40.8	n	n	n	n	n

Screening results deposited in PubChem BioAssay by several laboratories.
